Vaccinia mCherry: qHTS for Stage-Specific Inhibitors of Vaccinia Orthopoxvirus: mCherry Reporter Primary qHTS | Vaccinia virus mCherry reporter infection, fluorescence | Potency, µM (series often up to 36.5 µM), inactives show at the top dose activity change, negative = inhibition, most hits filed as inhibitors | 0.63% of 310,000 active | AID 720579, 2013; calls by dose curve; tested in A549 cells; further: nearly all actives have a fitted effect of over 35% in size
Vaccinia Venus: qHTS for Stage-Specific Inhibitors of Vaccinia Orthopoxvirus: Venus Reporter Primary qHTS. 0.46% of 330,000 active. Vaccinia virus Venus reporter expression, fluorescence. AID 720580, 2013. Potency, µM (titrated, usually from 36.5 µM), for the others: at the top dose activity change, negative = inhibition, most hits filed as inhibitors; calls by dose curve; tested in A549 cells; further: nearly all actives have a fitted effect of over 30% in size
HCV inh: qHTS Assay for Inhibitors of Hepatitis C Virus (HCV) | Huh7.5.1 HCVcc-Cre infection, luciferase reporter, 44 h | 3.4% of 340,000 active | Potency, µM (series often up to 41.8 µM), for inactives: top-dose activity change, negative = inhibition, usual class: inhibitors | AID 651820, 2012; active means well fitted inhibition curve with a large enough effect; inconclusive means small, poorly fitted or top-dose-only effect, or another doubt; inactive means no such curve, though single readings can be large or run the other way
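1,000 cells/well; 4 h culture; + compound; + HCVcc-Cre (~0.5 moi); 44 h; luciferase substrate, RT 15 min; read 15 sec.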
* marks the source's active call; other numbers are inactive results; i = inactive; ? = inconclusive; . = no result given; [ ] = remark or other dose. Hits are enriched below; roughly 3.3% of the tested compounds scored in any of these assays. On the % scale 0 is the no-effect control and ±100 the full control effect; potency means the concentration at half of the fitted maximal effect.

SMILES	Vaccinia mCherry	Vaccinia Venus	HCV inh
C/C(=N/Nc1nc(C)cc(-c2ccccc2)n1)c1ccco1	?	-18%	?
CCCCCCCCCC[n+]1ccc(/C=C/c2c[nH]c3ccccc23)c2ccccc21	i	i	.
C[C@@H]1CCCCO[C@@H](CN(C)CC2CCCCC2)[C@@H](C)CN([C@H](C)CO)C(=O)c2cc(NS(=O)(=O)c3ccc(Cl)cc3)ccc2O1	?	10µM*	.
CN(Cc1ccc(F)cc1)C(=O)c1cccc(S(=O)(=O)N2CCN(c3ccc(F)cc3)CC2)c1	?	-28%	10µM*
CCN(CC)c1ccc(/C=N/NC(=O)c2cccc(S(=O)(=O)Nc3ccccc3OC)c2)cc1	.	.	11µM*
COc1ccc(N2CCN(S(=O)(=O)CCNC(=O)COc3cccc(OC)c3)CC2)cc1	-6%	-24%	-12%
COc1ccc(C(=O)NCCc2ccc(C(F)(F)F)cc2)cc1S(=O)(=O)N1CCOCC1	-29%	-13%	?
CN(CC1COc2ccccc2O1)C(=O)CSc1nncs1 (stereo not drawn)	-21%	-6%	26%
COC(=O)CCC(=O)N(C)CC1CCCN(CCc2cccc(C(F)(F)F)c2)C1 (stereo not drawn)	.	.	-5%
c1coc(CNc2ncnc3c2nc2n3CCCC2)c1	-28%	-19%	.
CC(=O)n1cc(/C=N/NC(=O)c2sc(C)nc2C)c2ccccc21	-29%	?	-22%
Cn1nc(-c2ccccn2)nc2c(=O)n(C)c(=O)nc1-2	.	.	2µM*
Cc1cccc(C)c1NC(=O)CN(C)C(=O)CC1Sc2ccccc2NC1=O (stereo not drawn)	-10%	-6%	-1%
O=C(CSc1ccc(Cl)cc1)Nc1ccc(N2CCN(C(=O)c3ccco3)CC2)cc1	.	-23%	2%
O=C(NC1CCN(Cc2ccccc2)CC1)c1cccc(S(=O)(=O)Nc2ccc(Br)cc2)c1	-19%	?	?
COCCn1c(SCC(=O)Nc2nc(C)c(Cl)cc2Cl)nc2ccccc21	-14%	-8%	-22%
O=C1N(Cc2cccc(Cl)c2)C[C@@H]2C[C@@H](c3cccc4cccnc34)N3CCC[C@@]123	?	-9%	-29%
COCCNCCCCOc1ccc(Br)cc1C	-14%	-8%	10µM*
Cc1cccc(CNC(=O)c2ccc(NC(=O)N3CCSc4ccccc43)cc2)c1	-1%	-5%	.
COc1ccc2nc(NC(=O)CSC3=NCCS3)sc2c1	-8%[1.46 µM]	?	?
Cc1nc2ccc(NC(=O)c3ccc(Br)o3)cc2s1	-19%	-21%	-17%
C[C@]12c3[nH]c4cc(-c5ccco5)ccc4c3CCN1C(=O)[C@@H](CC(=O)NCCN1CCOCC1)C[C@@H]2C(=O)N1CCOCC1	i	-10%	-14%[8.37 µM]
Cc1cc(Cl)c(OCCCCNC(C)(C)C)c(Br)c1	.	.	10µM*
Cc1ccc(-n2c(Cl)c(Cl)nc(Cl)c2=O)cc1	?	?	7.1µM*
COc1ccc(C)cc1NC(=O)c1nnn(Cc2cccc(Br)c2)c1N	-4%	-17%	.
SMILES	Vaccinia mCherry	Vaccinia Venus	HCV inh
Cc1ncc2c(c1CNC(=O)/C=C/c1cccs1)CCN(C(=O)c1cc(C(C)C)on1)C2	-1%	6%	.
CCn1c2c(c3cc(Cl)ccc31)CCCC2=O	?	-19%	?
O=C(O)C1=CC(c2ccc(Br)cc2)n2ncnc2N1 (stereo not drawn)	-3%	-7%	.
COc1nc(Cl)cn(-c2ccc(C)cc2)c1=O	i	-4%	15%
CC(=O)c1cccc(NC(=O)c2cc3nc(-c4ccc(Br)cc4)cc(C(F)(F)F)n3n2)c1	13µM*	?	.
COc1ccc(/C=C/C(=O)Nc2ccc(C(N)=O)cc2)cc1OC	-5%[7.34 µM]	-4%[7.34 µM]	-29%
Cc1cc2c(cc1C)N[C@]1(C[C@H]3CCCC(=O)N4CC[C@@H](C1)[C@@H]34)C(=Nc1ccccc1C)N2	-20%	-10%	.
Cc1cc[n+](CC(=O)c2ccc(F)cc2)cc1	-16%	-8%	.
COc1cc(OC)c2c(-c3cccc(-c4sccc4C(C)=O)c3)cc(=O)oc2c1	?	?	3.2µM*
C[C@]12c3[nH]c4ccc(Cl)cc4c3CCN1C(=O)[C@@H](CC(=O)NCCC1=CCCCC1)C[C@@H]2C(=O)N1CCOCC1	?	?	11µM*
CN1CCC(NCCC(c2ccc(F)cc2)c2ccc(Cl)cc2)CC1 (stereo not drawn)	?	11µM*	2µM*
CCC(C)(C)n1nnnc1C(c1ccc(F)cc1)N1CCN(C(=O)c2ccco2)CC1 (stereo not drawn)	-12%	-5%	2%
Cc1cc(C)n(-c2nc(Nc3ccccc3C(F)(F)F)nc(-n3nc(C)cc3C)n2)n1	.	13µM*	5.6µM*
CC(C)NC(=O)c1cn(C2CCC(NC(=O)C(C)(C)C)CC2)nn1 (stereo not drawn)	-4%	-5%	.
O=C(Nc1ccc2c(c1)CCC2)C1CCN(c2c3c(nc4ncnn24)CCC3)CC1	.	.	4.5µM*
COc1ccc(-c2oc3ncn4nc(-c5ccccc5O)nc4c3c2-c2ccc(OC)cc2)cc1	1%	1%	.
COc1ccc(CN(C)Cc2nc(Cc3cccc(F)c3)no2)c2cccnc12	?	?	10µM*
CCC(=O)Nc1nc(-c2ccc3c(c2)CC(C)N3S(C)(=O)=O)cs1 (stereo not drawn)	i	-21%	?
C=CCn1c(=NC(=O)c2ccc(S(=O)(=O)N3CCc4ccccc4C3)cc2)sc2cc(S(N)(=O)=O)ccc21	?	-24%	?
C/C(=N\Nc1cccc2cccnc12)c1ccc(N)cc1	-22%	-5%	-12%
Cn1ccc(C(=O)NCC2CCC3(CCN(Cc4cc(F)cc(F)c4)CC3)O2)n1 (stereo not drawn)	i	0%	.
COc1ccc(CC(=O)N2CCCC2)c(OC)c1	11%	-6%	4%
CCNc1ccc(Br)cc(C(=O)/C=C/c2ccc(Cl)cc2Cl)c1=O	.	.	8.9µM*
O=C(C1CC1)N1CCc2cc(Br)cc(S(=O)(=O)Nc3ccc(F)c(F)c3)c21	-14%	-12%	.
CCOc1ccc(NC(=O)Cn2cnc3c(oc4ccccc43)c2=O)cc1	6%	-12%	.
SMILES	Vaccinia mCherry	Vaccinia Venus	HCV inh
COc1cc(CN(C)CC2CCCN(CCc3cccc(C(F)(F)F)c3)C2)ccc1O (stereo not drawn)	-6%	-15%	13µM*
Cc1ccc(-c2c[n+](CC(=O)Nc3c(C)cccc3C)c3n2CCC3)cc1	.	.	2%
CN(CC(=O)Nc1ccc(F)cc1)C(=O)c1cccc(S(=O)(=O)N2CCN(c3ccc(F)cc3)CC2)c1	?	?	8.9µM*
COc1ccc(NS(=O)(=O)c2ccc3nc(COc4ccc(C#N)cc4)[nH]c3c2)cc1	-13%	-15%	13µM*
CCCN(C(=O)c1cc2c(=O)[nH]c3ccc(C)cc3c2s1)c1ccc(CC)cc1	-15%	1%	.
CCCCn1c(NC(=O)c2ccccc2)nc2ccccc21	i	-23%	13µM*
CN1CCN(Cc2ccc(-c3ccc(Cl)cc3)o2)CC1	.	.	14µM*
Cc1cccc(NS(=O)(=O)c2ccc(Cl)c(C(=O)Nc3ccccc3C)c2)c1	-9%	-7%	.
CCN(CC)S(=O)(=O)c1ccc(C(=O)Nc2ccc(Cc3ccncc3)cc2)cc1	i	-23%	3.2µM*
Cc1ccc(-c2nc(N)n(S(C)(=O)=O)n2)cc1	.	-29%	17%

Bioassay records: PubChem, National Center for Advancing Translational Sciences (NCATS)
